We go through 23 compounds from the supplement of paper PMC6607015.

Structures can show the parent of a compound that is named as a salt.

Holding throughout (details): compound concentration in added solution (µM; 5 µl added to 20 µl cells): 10; 18 h
Assay [1] deals with A431. Kind of assay: LBPA endosome anti-LBPA integrated intensity (sum per cell), Z-score; higher = more LBPA staining. In outline:
(§1)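 HeLa MZ or A431 cells were plated at 3,500 per well in 20 µl over 5 µl of 10 µM compound solution in duplicate 384-well imaging plates and fixed in 4% PFA after 18 h. Staining used the 6C4 anti-LBPA antibody, filipin, propidium iodide and CellTracker green, with four 20× images captured per well. MetaXpress segmentation measured integrated LBPA or filipin intensity per cell, across the whole cell or inside LBPA endosomes, and AcuityXpress normalised these into Z-scores.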

Assay [2] relates to HeLa MZ. The description is as above. The gist of the method:
as §1

For assay [3], the system named is A431. Kind of assay: whole-cell filipin (free cholesterol) integrated intensity, Z-score; higher = more cholesterol staining. In outline:
as §1

In assay [4] the test system is HeLa MZ. The assay is described as above. The gist of the method:
as §1

In assay [5] the test system is A431. The assay is described as follows: filipin (cholesterol) integrated intensity within LBPA endosomes, Z-score; higher = more cholesterol in LBPA endosomes. The gist of the method: as §1
In assay [6] the test system is HeLa MZ. Described as above. The gist of the method:
as §1

`CC(N)C(O)c1ccccc1` (stereo not given) [Phenylpropanolamine hydrochloride]: the “LBPA endosome anti-LBPA integrated intensity (z-score)” value is -0.541 in the assay with A431 [1] and -1.1 in the assay with HeLa MZ [2]. Also, the figures for the “whole-cell filipin (z-score)” value in the assay with A431 [3] and in the assay with HeLa MZ [4] were -0.689 and -0.0866, respectively. The “filipin (z-score)” value is -0.502 with A431 [5] and -0.451 with HeLa MZ [6].
On to `C[N+](C)(C)CCCCCCCCCC[N+](C)(C)C` [Decamethonium bromide], for which the “LBPA endosome anti-LBPA integrated intensity (z-score)” value in the assay with A431 [1] is -0.547; with HeLa MZ [2], -1.08. The “whole-cell filipin (z-score)” value was determined as 0.0371 in the assay with A431 [3] and 0.872 in the assay with HeLa MZ [4]. In addition, the “filipin (z-score)” value in the assay with A431 [5] was -0.372; in the assay on HeLa MZ [6], -0.446.
Consider `O=C(O)CCCc1ccc(N(CCCl)CCCl)cc1` [Chlorambucil], for which the “LBPA endosome anti-LBPA integrated intensity (z-score)” value in the assay on A431 [1] was -0.184; in the assay on HeLa MZ [2] it was 1.86. In addition, the “whole-cell filipin (z-score)” value in the assay on A431 [3] was 1.33; in the assay on HeLa MZ [4], 2.72. Besides, the “filipin (z-score)” value is -0.393 in the assay on A431 [5] and -0.471 in the assay on HeLa MZ [6].
For the compound `CCCC(C)C1(CC)C(=O)NC(=O)NC1=O` (stereo not given) [Pentobarbital], the “LBPA endosome anti-LBPA integrated intensity (z-score)” value in the assay on A431 [1] was -0.683; in the assay with HeLa MZ [2] it was -1.58. Further, the “whole-cell filipin (z-score)” value is -0.881 in the assay on A431 [3] and -0.632 with HeLa MZ [4]. Moreover, the “filipin (z-score)” value was -0.553 in the assay on A431 [5] and -0.624 with HeLa MZ [6].
`O=[N+]([O-])O[C@@H]1CO[C@H]2[C@@H]1OC[C@@H]2O` [Isosorbide mononitrate]: the “LBPA endosome anti-LBPA integrated intensity (z-score)” value in the assay with A431 [1] was -0.416; with HeLa MZ [2], -0.118. In addition, the “whole-cell filipin (z-score)” value is 0.0855 with A431 [3] and -0.408 with HeLa MZ [4]. Besides, the figures for the “filipin (z-score)” value in the assay on A431 [5] and in the assay on HeLa MZ [6] were -0.35 and -0.464, respectively.
As for `CCN(C)C(=O)Oc1cccc([C@H](C)N(C)C)c1` [Rivastigmine], the “LBPA endosome anti-LBPA integrated intensity (z-score)” value with A431 [1] is -0.438; in the assay with HeLa MZ [2], -0.457. For the same compound, the “whole-cell filipin (z-score)” value with A431 [3] is 0.162; in the assay with HeLa MZ [4] it was 1.82. The “filipin (z-score)” value with A431 [5] was -0.375; with HeLa MZ [6], -0.164.
For `C=C1[C@@H]2CC[C@H]3[C@]4(C)C[C@H](O[C@@H]5O[C@H](CO)[C@@H](OS(=O)(=O)O)[C@H](OS(=O)(=O)O)[C@H]5OC(=O)CC(C)C)C[C@@H](C(=O)O)[C@H]4CC[C@]3(C2)[C@@H]1O` [Atractyloside potassium salt], the “LBPA endosome anti-LBPA integrated intensity (z-score)” value was -0.439 with A431 [1] and -0.0672 in the assay on HeLa MZ [2]. Also, the “whole-cell filipin (z-score)” value was -0.293 with A431 [3] and -0.252 in the assay on HeLa MZ [4]. Further, the “filipin (z-score)” value in the assay on A431 [5] is -0.383; with HeLa MZ [6], -0.47.
`CN1C(=O)CCS(=O)(=O)C1c1ccc(Cl)cc1` (stereo not given) [Chlormezanone]: the “LBPA endosome anti-LBPA integrated intensity (z-score)” value was -0.579 in the assay with A431 [1] and -0.715 with HeLa MZ [2]. Besides, the “whole-cell filipin (z-score)” value in the assay with A431 [3] is -0.534; in the assay on HeLa MZ [4] it was 0.0972. The results for the “filipin (z-score)” value in the assay on A431 [5] and with HeLa MZ [6] were -0.511 and -0.314, respectively.
Regarding `CC(C)(C)NCC(O)c1ccccc1Cl` (stereo not given) [Tulobuterol], the entries for the “LBPA endosome anti-LBPA integrated intensity (z-score)” value in the assay on A431 [1] and in the assay with HeLa MZ [2] were -0.101 and 1.38, respectively. The “whole-cell filipin (z-score)” value in the assay with A431 [3] came out at 0.203; in the assay on HeLa MZ [4] it was 0.36. The “filipin (z-score)” value in the assay on A431 [5] is -0.334; in the assay with HeLa MZ [6], -0.0322.
On to `C1CCc2nnnn2CC1` [Pentylenetetrazole], for which the “LBPA endosome anti-LBPA integrated intensity (z-score)” value in the assay with A431 [1] is -0.641; in the assay with HeLa MZ [2], -1.19. Also, the “whole-cell filipin (z-score)” value in the assay with A431 [3] is -0.85; with HeLa MZ [4], -0.876. Further, the entries for the “filipin (z-score)” value in the assay on A431 [5] and in the assay on HeLa MZ [6] were -0.452 and -0.614, respectively.
As to `C[C@@]12N[C@@H](Cc3ccccc31)c1ccccc12` [(-)-MK 801 hydrogen maleate], the “LBPA endosome anti-LBPA integrated intensity (z-score)” value with A431 [1] is -0.405; with HeLa MZ [2], 0.615. Besides, the results for the “whole-cell filipin (z-score)” value with A431 [3] and in the assay on HeLa MZ [4] were -0.428 and -0.298, respectively. Moreover, the “filipin (z-score)” value in the assay with A431 [5] is -0.407; in the assay with HeLa MZ [6] it was -0.347.
In the case of `COc1ccc(C(CN(C)C)C2(O)CCCCC2)cc1` (stereo not given) [Venlafaxine], the entries for the “LBPA endosome anti-LBPA integrated intensity (z-score)” value with A431 [1] and in the assay on HeLa MZ [2] were -0.375 and 0.627, respectively. Further, the “whole-cell filipin (z-score)” value in the assay with A431 [3] is -0.148; in the assay with HeLa MZ [4], -0.294. In addition, the entries for the “filipin (z-score)” value with A431 [5] and in the assay with HeLa MZ [6] were -0.383 and -0.283, respectively.
In the case of `CC(=O)O[C@H]1CC[C@@]2(C)C(=CC[C@@H]3[C@@H]2CC[C@]2(C)C(=O)CC[C@@H]32)C1` [Dehydroisoandosterone 3-acetate], the “LBPA endosome anti-LBPA integrated intensity (z-score)” value was -0.242 in the assay with A431 [1] and -0.00203 in the assay with HeLa MZ [2]. Besides, the “whole-cell filipin (z-score)” value with A431 [3] came to 0.0526; in the assay on HeLa MZ [4] it was 0.0333. The “filipin (z-score)” value in the assay with A431 [5] was -0.136; in the assay with HeLa MZ [6], -0.214.
Regarding `C[N+]12CCC(CC1)C(OC(=O)C(O)(c1ccccc1)c1ccccc1)C2` (stereo not given) [Clidinium bromide], the “LBPA endosome anti-LBPA integrated intensity (z-score)” value with A431 [1] is -0.478; in the assay with HeLa MZ [2], -0.195. Besides, the “whole-cell filipin (z-score)” value with A431 [3] is -0.441; in the assay with HeLa MZ [4], -0.644. Besides, the “filipin (z-score)” value in the assay on A431 [5] is -0.455; with HeLa MZ [6], -0.364.
On to `CCn1cc(C(=O)O)c(=O)c2cc3c(cc21)OCO3` [Oxolinic acid], for which the “LBPA endosome anti-LBPA integrated intensity (z-score)” value in the assay on A431 [1] is -0.55; with HeLa MZ [2], -0.225. For the same compound, the results for the “whole-cell filipin (z-score)” value with A431 [3] and in the assay on HeLa MZ [4] were -0.848 and -0.638, respectively. Moreover, the “filipin (z-score)” value in the assay on A431 [5] is -0.512; in the assay with HeLa MZ [6], -0.645.
Take `CO[C@]12C[C@@H](COC(=O)c3cncc(Br)c3)CN(C)[C@@H]1Cc1cn(C)c3cccc2c13` [Nicergoline]: the “LBPA endosome anti-LBPA integrated intensity (z-score)” value in the assay with A431 [1] amounted to 3.54; in the assay with HeLa MZ [2] it was 1.32. Also, the results for the “whole-cell filipin (z-score)” value in the assay with A431 [3] and in the assay with HeLa MZ [4] were 3.37 and -0.0724, respectively. The figures for the “filipin (z-score)” value with A431 [5] and with HeLa MZ [6] were 3.09 and 0.446, respectively.
Turning to `CCC1=C[C@H]2CN3CCc4c([nH]c5ccccc45)[C@](C(=O)OC)(C2)[C@H]13` [Catharanthine], the “LBPA endosome anti-LBPA integrated intensity (z-score)” value in the assay on A431 [1] is 0.776; in the assay with HeLa MZ [2] it was 1.57. Moreover, the results for the “whole-cell filipin (z-score)” value in the assay on A431 [3] and in the assay on HeLa MZ [4] were 1.16 and 0.581, respectively. For the same compound, the figures for the “filipin (z-score)” value with A431 [5] and in the assay with HeLa MZ [6] were 0.958 and 0.861, respectively.
Take `COc1ccc(OC)c(C(O)C(C)N)c1` (stereo not given) [Methoxamine hydrochloride]: the entries for the “LBPA endosome anti-LBPA integrated intensity (z-score)” value in the assay on A431 [1] and in the assay on HeLa MZ [2] were -0.442 and 0.415, respectively. The “whole-cell filipin (z-score)” value is -0.614 with A431 [3] and -0.834 in the assay with HeLa MZ [4]. Also, the figures for the “filipin (z-score)” value in the assay with A431 [5] and in the assay with HeLa MZ [6] were -0.515 and -0.513, respectively.
As for `C[C@]12CCC(=O)C(O)=C1CC[C@@H]1[C@@H]2CC[C@]2(C)C(=O)CC[C@@H]12` [Formestane], the “LBPA endosome anti-LBPA integrated intensity (z-score)” value in the assay with A431 [1] amounted to 1.1; in the assay with HeLa MZ [2], 1.9. Besides, the “whole-cell filipin (z-score)” value was found to be 2.53 in the assay on A431 [3] and 2.23 with HeLa MZ [4]. The “filipin (z-score)” value was 2.1 in the assay on A431 [5] and 1.15 in the assay on HeLa MZ [6].
With `C[C@]12CCC(=O)C=C1C=C[C@@H]1[C@@H]2CC[C@@]2(C)[C@H]1CC[C@@]2(O)CCC(=O)O` [Canrenoic acid potassium salt], the “LBPA endosome anti-LBPA integrated intensity (z-score)” value is -0.568 in the assay with A431 [1] and -1.1 in the assay on HeLa MZ [2]. Further, the “whole-cell filipin (z-score)” value in the assay on A431 [3] and in the assay on HeLa MZ [4] was -1.15 each time. For the same compound, the “filipin (z-score)” value in the assay on A431 [5] was -0.611; in the assay on HeLa MZ [6], -0.819.
Turning to `CC(Cc1ccccc1)NCCC(c1ccccc1)c1ccccc1` (stereo not given) [Prenylamine lactate], the “LBPA endosome anti-LBPA integrated intensity (z-score)” value in the assay on HeLa MZ [2] was 1.19. Moreover, the “whole-cell filipin (z-score)” value in the assay with HeLa MZ [4] was 1.27. Also, the “filipin (z-score)” value in the assay with HeLa MZ [6] was found to be 2.44.
On to `CC(=O)OCC1=C(C(=O)O)N2C(=O)[C@@H](N)[C@H]2SC1` [Cephalosporanic acid, 7-amino], for which the “LBPA endosome anti-LBPA integrated intensity (z-score)” value was -0.605 with A431 [1] and -1.08 with HeLa MZ [2]. Besides, the figures for the “whole-cell filipin (z-score)” value in the assay on A431 [3] and in the assay on HeLa MZ [4] were -0.806 and -0.877, respectively. Further, the results for the “filipin (z-score)” value with A431 [5] and in the assay on HeLa MZ [6] were -0.581 and -0.604, respectively.
Turning to `COc1cc2c(cc1OC)C(C)NCC2` (stereo not given), the “LBPA endosome anti-LBPA integrated intensity (z-score)” value with A431 [1] was -0.47; with HeLa MZ [2], 0.672. Moreover, the “whole-cell filipin (z-score)” value is -0.808 in the assay with A431 [3] and -0.327 with HeLa MZ [4]. The results for the “filipin (z-score)” value with A431 [5] and in the assay with HeLa MZ [6] were -0.528 and -0.121, respectively.
